The source of these data is PubChem BioAssay.

The source made the active and inactive calls. Rule as the data show it, unless noted: active = inhibition above about 80%; inactive = the rest.

A short description of experiment [1]: LFS_MB_P medulloblastoma growth inhibition, cell-based, chromothripsis tumors, cisplatin or BGB combos (AID 1671449).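 Also: cells exposed for 96 hours; 0% = vehicle DMSO and 100% = killing by high DMSO.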 Conditions: LFS_MB_P medulloblastoma cells.
Experiment [2] can be described thus: HDN33 neuroblastoma growth inhibition, cell-based, chromothripsis tumors, cisplatin or BGB combos (AID 1671450).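 Also: cells exposed to compound for four days; 0% = vehicle DMSO and 100% = cell killing by high DMSO.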 The conditions noted are these: HDN33 neuroblastoma cells, stronger effect = higher value.
A short description of experiment [3]: ICB984 medulloblastoma cell growth inhibition, synergistic combos for chromothripsis tumors, cisplatin or BGB combos (AID 1671451; call rule not given here;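 also: cells exposed for 96 hours before readout; 0% = vehicle DMSO and 100% = killing by high DMSO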). The conditions noted are these: ICB984 medulloblastoma cells, drug combinations, stronger effect = higher value.
The nature of experiment [4]: LFS_MB_1R medulloblastoma cell growth inhibition, synergistic combos for chromothripsis tumors, cisplatin or BGB combos (AID 1671452).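 Also: cells exposed for 96 hours before readout.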 The conditions noted are these: LFS_MB_1R medulloblastoma cells, stronger effect = higher value.
A short description of experiment [5]: HTB85 osteosarcoma cell growth inhibition, synergistic combos for chromothripsis tumors, BGB or cisplatin IC20 combos (AID 1671453).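 Also: cells exposed for 96 hours before readout; 0% = vehicle DMSO and 100% = high DMSO killing control.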 Conditions: HTB85 osteosarcoma cells, drug combinations, stronger effect = higher value.
A short description of experiment [6]: CRL2098 osteosarcoma cell growth inhibition, synergistic combos for chromothripsis tumors, BGB or cisplatin IC20 combos (AID 1671454).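 Also: cells exposed for 96 h before readout; 0% = vehicle DMSO and 100% = killing by high DMSO.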 Conditions: CRL2098 osteosarcoma cells, drug combinations, stronger effect = higher value.
Experiment [7] is described as follows: MDA-MB-436 breast carcinoma cell growth inhibition, synergistic combos for chromothripsis tumors, BGB or cisplatin combos (AID 1671458; call rule not given here;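 also: cells exposed for 96 hours; 0% = vehicle DMSO and 100% = killing by high DMSO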). The conditions noted are these: MDA-MB-436 breast carcinoma growth inhibition, drug combinations, stronger effect = higher value.
Experiment [8] can be described thus: growth inhibition of BT084 medulloblastoma cells, cell-based, ICGC_MB145, cisplatin and BGB IC40 combos (AID 1671461).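 Also: cells exposed to drugs for 96 hours; 0% = vehicle DMSO and 100% = high DMSO full killing control.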 Conditions: drug combinations, stronger effect = higher value.
The nature of experiment [9]: growth inhibition of RCMB18 medulloblastoma cells, cell-based, cisplatin and BGB IC40 combos (AID 1671462).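 Also: cells exposed to compound for four days.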 Conditions: stronger effect = higher value.
The nature of experiment [10]: growth inhibition of CRL1545 osteosarcoma cells, cell-based, cisplatin and BGB IC20 combos (AID 1671464).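 Also: cells exposed to compound for 96 hours before readout; 0% = vehicle DMSO and 100% = high DMSO killing control.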 The conditions noted are these: stronger effect = higher value.
Experiment [11] is described as follows: circadian clock period modulators, cell-based, LOPAC library, luminescence reporter (AID 2774; call rule not given here;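 also: values are relative to mean of DMSO wells on each plate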). Conditions: circadian reporter cells, at 7 µM, actives lie on both sides.
Experiment [12] relates to Hepatitis C virus NS3 helicase. Put plainly: HCV NS3 helicase inhibitors, primary screen, biochemical, fluorescence polarization, LOPAC1280 library (AID 687035; in the data active = inhibition above about 37%). The conditions noted are these: Purified HCV NS3 helicase, Cy5-dT15 ssDNA binding fluorescence polarization; stronger effect = higher value; concentration not given here.
A short description of experiment [13]: Cy5 fluorescence quenching or enhancement artefacts, artefact control for HCV NS3 helicase inhibitor project, biochemical, LOPAC1280 (AID 687037; call rule not given here). The conditions noted are these: Cy5-DNA-NS3h complex fluorescence interference counterscreen.
Experiment [14] in a line: phospholipid biosynthesis inhibitors in animal cells, primary screen, cell-based, LOPAC library, screen 4 (AID 1347384; call rule not given here). The conditions noted are these: phospholipid biosynthesis inhibition screen, at 10 µM.
The nature of experiment [15]: hESC survival regulators, cell-based (AID 493140; call rule not given here;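 also: cells exposed to compounds for four days before counting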). The conditions noted are these: human embryonic stem cell survival screen; stronger effect = higher value.
The mark [16] stands for this setting: measured here: combination with BGB IC40, at 0.05 µM.
Where [17] appears, read: measured here: with BGB IC20 combination, at 0.5 µM.
Where [18] appears, read: measured here: with cisplatin IC20 combination, at 0.5 µM.
The mark [19] stands for this setting: measured here: combination with cisplatin, at 0.5 µM.

Consider `Nc1ncn([C@H]2C[C@H](O)[C@@H](CO)O2)c(=O)n1`, for which the inhibition is 6.06% (inactive) in experiment [1] (at 0.5 µM, stronger effect = higher value); -1.4% in experiment [1] (measured here: combination with BGB IC20, at 0.005 µM); -3.75% in [1] (measured here: combination with BGB IC40, at 0.005 µM); -40.3% in [1] (setting [16]); 19.6% in [1] (measured here: combination with cisplatin, at 0.5 µM, stronger effect = higher value); 18% in experiment [1] (measured here: combination with cisplatin, at 5 µM, stronger effect = higher value). The inhibition in [2] (BGB combo, at 5 µM) is 50.3%; in experiment [2] (at 0.5 µM), 24.3% (inactive); in experiment [2] (cisplatin combo, at 5 µM), 54.4%; in [2] (setting [17]) it was 30.2%; in experiment [2] (setting [18]) it was 11.6%; in experiment [2] (single agent, at 5 µM), 52.1%. Also, the inhibition in experiment [3] (BGB IC20 combo, at 0.005 µM) is -3.18%; in experiment [3] (BGB IC40 combo, at 0.005 µM) it was -34%; in experiment [3] (BGB IC40 combo, at 0.05 µM), -19.3%; in experiment [3] (at 0.5 µM) it was -18% (inactive); in experiment [3] (cisplatin combo, at 0.05 µM), -23.6%; in experiment [3] (cisplatin combo, at 0.5 µM), -14.1%. For the same compound, the inhibition in experiment [3] (cisplatin combo, at 5 µM) is -50.9%; in experiment [3] (measured here: 5 uM single agent, at 5 µM) it was -6.92%; in [4] (at 0.5 µM), -7.33% (inactive); in experiment [4] (setting [16]) it was -12.1%; in experiment [4] (setting [19]), -1.56%; in [4] (measured here: combination with cisplatin, at 5 µM), -10.1%. In addition, the inhibition in [5] (at 0.5 µM) is 3.38% (inactive); in experiment [5] (measured here: with BGB IC20, at 0.5 µM), 2.59%; in experiment [5] (measured here: with BGB IC20, at 5 µM) it was 19.3%; in [5] (measured here: with cisplatin IC20, at 0.5 µM), -6.21%; in [5] (measured here: with cisplatin IC20, at 5 µM), 27.4%; in experiment [5] (single agent, at 5 µM), 40.2%. In addition, the inhibition in experiment [6] (at 0.5 µM) is -25.9% (inactive); in [6] (measured here: combination with BGB at IC20, at 0.5 µM) it was -12.6%; in experiment [6] (measured here: combination with cisplatin at IC20, at 0.5 µM), -67.9%; in experiment [7] (at 0.5 µM) it was 17.4% (inactive); in experiment [7] (measured here: BGB combination, at 0.5 µM), 28.5%; in [7] (measured here: BGB combination, at 5 µM) it was 26.2%. The inhibition in [7] (measured here: cisplatin combination, at 0.5 µM) is 6.25%; in experiment [7] (measured here: cisplatin combination, at 5 µM), 4.64%; in [8] (at 0.5 µM), -3.99% (inactive); in experiment [8] (cisplatin combination, at 0.5 µM) it was -10.2%; in [8] (cisplatin combination, at 5 µM), 16.2%; in experiment [8] (measured here: BGB IC40 combination 0.05 uM, at 0.05 µM), -0.777%. The inhibition in experiment [8] (single agent, at 5 µM) is -11.6%; in experiment [9] (at 0.5 µM), -2.53% (inactive); in experiment [9] (cisplatin combo, at 5 µM), -31%; in experiment [9] (measured here: BGB IC40 combination, at 0.05 µM), 7.83%; in experiment [9] (setting [19]), -5.57%; in [9] (single agent, at 5 µM), 7.32%. Besides, the inhibition in experiment [10] (at 0.5 µM) was -20.4% (inactive); in experiment [10] (setting [17]) it was -0.059%; in experiment [10] (setting [18]) it was -32.7%; in experiment [10] (single agent, at 0.05 µM), -13.4%; in [10] (single agent, at 5 µM), 5.37%.

On to `CCn1ccnc1CC1COc2ccccc2O1` (centres undefined), for which, in experiment [11], the period change is 0.33 h (inactive). In [12], the inhibition is -4% (inactive). The fluorescence ratio (interference) in [13] is 1 (inactive). Also, the compound was classed as inactive in [14].

Regarding `Cc1ccc2c(c1)c1c3n2CCNC3CCC1` (centres undefined), in experiment [15], the survival is 11.2 (inactive).

Take `CN=C(NC#N)Nc1ccc(C2=NNC(=O)CC2C)cc1` (centres undefined): in [11], the period change was 0.035 h (inactive).
